# Bioassay records as filed in PubChem BioAssay.
# This is one part of a sample in which hits are shown more often than they occur.
# Methyltransferases – Primary Screen for Target Class Profiling of Small Molecule Inhibitors of Methyltransferases; purified enzyme, MTase-Glo SAH luminescence; hits give low values; calls only at 40 µM; actives 3.9% (n = 25,000); AID 1745853, 2022; call rule not given here
#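 Each enzyme was reacted with SAM and its substrate, with compounds tested once at 40 uM; SAH formed was read by MTase-Glo luminescence.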
# Active calls of the source: *; i = inactive; + = active, no number; ! = not active in a repeat. % is scaled to controls: 0 for no effect and ±100 for the full control effect.
SMILES,Methyltransferases
c1ccc(Nc2cc3c(cn2)NCCN(Cc2cccs2)C3)cc1,i
CCc1ccc(NC(=O)c2cc3n(n2)CC(C)(C(=O)NC2CCCCC2)N(C)C3=O)cc1 (stereo not drawn),i
O=C(c1ccc(Cl)c([N+](=O)[O-])c1)N1CCN(c2ccccc2F)CC1,i
CC(C)(C)Cn1c(N)nc2ccc(-c3[nH]c(C(C)(C)C)nc3-c3ccc(F)cc3)nc21,+
CCCN1C(=O)c2cc(C(=O)N3CCN(C4CCCCC4)CC3)nn2CC1(C)C(=O)NC1CCCC1 (stereo not drawn),i
CC1(C(=O)NC2CCCCCC2)Cn2c(c(-n3cccc3)c3cc(F)ccc32)C(=O)N1Cc1cccs1 (stereo not drawn),i
CC(C)Oc1ccc(CN2C(=O)c3nc4ccccc4n3CC2(C)C(=O)NC2CCCCC2)cc1 (stereo not drawn),i
Cc1ccccc1OCc1nc(C2CN(C(=O)c3nccc4ccccc34)C2)no1,i
CCOc1ccc(C(=O)Cn2nc3n(CC(C)C)c(=O)c4ccc(C(=O)NC(C)C)cc4n3c2=O)cc1,i
C=C(C)C(=O)OC1[C@@H]2C(=C)C(=O)O[C@@H]2C[C@@H](C)[C@@H]2C=CC(=O)[C@@]12C (stereo partly drawn),i
COc1cncc(Nc2cnc3ccc(-c4ccccc4OC)nn23)c1,i
Cn1cnc(S(=O)(=O)N2CC(N(C3CCOCC3)S(C)(=O)=O)C2)c1,i
C=CCNC(=O)CCCc1nnc2n3nc(-c4ccccc4)nc3c3ccccc3n12,i
Cc1ccccc1Cn1nc2n(CCC(C)C)c(=O)c3ccc(C(=O)NCC(C)C)cc3n2c1=O,i
CN1CCN(c2ncnc3c2CN(C2CCCCC2)C(=O)CN3C)CC1,i
CCCn1c(=O)c2ccc(C(=O)NCC(C)C)cc2n2c(=O)n(Cc3ccc(F)cc3)nc12,i
Cc1ccc(Nc2nccc(N(C)c3ccc4c(C)n(C)nc4c3)n2)cc1S(N)(=O)=O,+
COc1ccc2c(c1)c(CN1CCOCCNC(=O)CC1)cn2C,i
Cc1ccccc1CN1C(=O)c2cc(C3CC3)nn2CC1(C)C(=O)NC1CCCCCC1 (stereo not drawn),i
Cn1c(=O)c2ccc(C(=O)NC3CCCC3)cc2n2c(SCc3cccc(Cl)c3)nnc12,i
CCN1CCN(Cc2ccc(-c3cc4c(NC(C)c5ccccc5)ncnc4[nH]3)cc2)CC1 (stereo not drawn),+
COc1ccc(-c2ncccc2CNS(=O)(=O)c2ccc(C#N)cc2)cc1,i
C=CC(=O)Nc1ccc2ncnc(Nc3cccc(Br)c3)c2c1,+
CC(C)=C1CC2C(CCC2(C)O)C(C)(O)CC1=O (stereo not drawn),+
Cc1c(OCC(=O)OCc2ccccc2)ccc2c(-c3ccccc3)cc(=O)oc12,i
SMILES,Methyltransferases
CC(CCc1ccccc1)NC(=O)CCn1ccc2cc(S(=O)(=O)N3CCCCC3)ccc21 (stereo not drawn),i
COc1cccc(C(=O)N2CCN(C(=O)COc3cccc(C)c3)CC2)c1OC,i
CCN(CC)CCN(Cc1ccc(-c2ccc(C(F)(F)F)cc2)cc1)C(=O)Cn1c(SCc2ccc(F)cc2)nc(=O)c2c1CCC2,+
CCOC(=O)c1cc2n(n1)CC(C)(C(=O)NCc1ccc(C)cc1)N(Cc1ccccc1OC)C2=O (stereo not drawn),i
CCCSCCCN1C(=O)c2cc3sccc3n2CC1(C)C(=O)NC1CCCCC1 (stereo not drawn),i
O=C(CCn1ccc2cc(S(=O)(=O)N3CCCCC3)ccc21)NCc1cccnc1,i
CCc1cc2c(cc3n2CC(C)(C(=O)NC2CCC(C)CC2)N(c2cccc(C)c2C)C3=O)s1 (stereo not drawn),i
COc1cc(O)cc(/C=C/c2ccc(O[C@@H]3O[C@H](CO)[C@@H](O)[C@H](O)[C@H]3O)cc2)c1,i
Cc1nc(Nc2ncc(C(=O)Nc3c(C)cccc3Cl)s2)cc(N2CCN(CCO)CC2)n1,+
COc1ccccc1Oc1ncccc1CNCc1c(F)cccc1Cl,i
COc1ccc2c(c1)c(NC(C)=O)c1n2CC(C)(C(=O)NC2CCCCC2)N(CCN(C)C)C1=O (stereo not drawn),i
COc1cccc(CNC(=O)c2cc3n(n2)CC(C)(C(=O)NCCC(C)C)N(C)C3=O)c1 (stereo not drawn),i
CC1CC2OC3(OC2C(C)(C)O)C1C1(C)CCC24CC25CCC(O[C@@H]2OC[C@@H](O)[C@H](O)[C@H]2O)C(C)(C)C5CC=C4C1(C)C3O (stereo partly drawn),i
CCC1c2ccc(C)n2CCN1C(=O)Nc1cc(OC)ccc1OC (stereo not drawn),i
COC1OC(=O)C2=C1C1(C)CCCC(C)(C)C1CC2O (stereo not drawn),i
CCOc1ccc(CCN2C(=O)c3cc(C(=O)OC)nn3CC2(C)C(=O)NC2CCCCCC2)cc1 (stereo not drawn),i
COCC(=O)Nc1ccc(-c2noc([C@@H]3CCCN3Cc3ncc[nH]3)n2)cn1,i
CC1(C)N=C(c2ccccc2)C(=O)N1CC(=O)N1CCN(c2ccccc2F)CC1,i
Cc1cc(=O)oc2cc(NC(=O)[C@H](CCC(=O)O)NC(=O)[C@H](CC(C)C)NC(=O)[C@H](CC(C)C)NC(=O)OCc3ccccc3)ccc12,+
C=C1CCN([C@H](C)[C@](O)(Cn2cncn2)c2ccc(F)cc2F)CC1,i
Cc1ccc(Cn2c(=O)c3ccccc3n3c(=O)n(CC(=O)Nc4cccc(Cl)c4)nc23)cc1,i
COc1ccc2cc3n(c2c1)CC(C)(C(=O)NCC1CCCO1)N(Cc1ccc(Cl)cc1)C3=O (stereo not drawn),i
C=C1C(=O)OC2C1C(O)CC1(C)C(O)CCC(C=O)C21 (stereo not drawn),i
Cc1c(C(=O)N2CCOc3ccc(-c4ccc(N)nc4)cc3C2)ccc(S(C)(=O)=O)c1F,i
COc1ccccc1NC(=O)CSc1nnc2n(CC(C)C)c(=O)c3ccc(Cl)cc3n12,i
SMILES,Methyltransferases
O=C(Cc1cccc(Cl)c1)NCCNC(=O)c1cccc(-c2ccsc2)c1,i
CNCCCN1c2ccccc2CCc2ccccc21,i
COc1cc(N2CCN(C)CC2)ccc1Nc1nccc(-c2cn(C)c3cnccc23)n1,i
Cc1cc(Cl)ccc1NC(=O)c1ncn2c1C(=O)N(C1CC1)C(C)(C(=O)NC1CCCC1)C2 (stereo not drawn),i
CC1=C[C@@H](CNC(=O)CCCC(=O)O)[C@H](C(C)C)C[C@H]1Cc1nc2ccccc2n1C,i
CCCSc1nc(N[C@@H]2C[C@H]2c2ccc(F)c(F)c2)c2nnn([C@@H]3C[C@H](OCCO)[C@@H](O)[C@H]3O)c2n1,+
CNC(=O)c1ccc2c(C(=Nc3cccc(CN(C)C)c3)c3ccccc3)c(O)[nH]c2c1,+
CCN(CC)C(=S)SSC(=S)N(CC)CC,+
CCOC(=O)c1cc2n(n1)CC(C)(C(=O)NC1CCCCC1)N(Cc1ccc(Cl)cc1)C2=O (stereo not drawn),i
COc1ccc(C(=O)Nc2ccc([C@H]3OCC(=O)N[C@@H]3CO)cc2)cc1,i
CC(C)C1c2cccn2CCN1C(=O)Nc1ccccc1C(F)(F)F (stereo not drawn),i
